Assay results reported in PubChem BioAssay.

biological target: Dihydroorotate dehydrogenase (quinone), mitochondrial (Plasmodium falciparum (isolate 3D7)) (UniProt Q08210); test: inhibition of P. falciparum DHODH – biochemical, C-terminal His tag, absorbance 600 nm, primary screen (AID 1175); conditions: PfDHODH enzyme, DCIP absorbance 600 nm; higher = more signal, called active from +8 up or from −8 down;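 further: recombinant parasite enzyme with a five histidine tag at its C terminus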
Further: test concentration not given here.

Dihydroorotate dehydrogenase (quinone), mitochondrial (Plasmodium falciparum (isolate 3D7)), sequence (Q08210 whole entry, looked up): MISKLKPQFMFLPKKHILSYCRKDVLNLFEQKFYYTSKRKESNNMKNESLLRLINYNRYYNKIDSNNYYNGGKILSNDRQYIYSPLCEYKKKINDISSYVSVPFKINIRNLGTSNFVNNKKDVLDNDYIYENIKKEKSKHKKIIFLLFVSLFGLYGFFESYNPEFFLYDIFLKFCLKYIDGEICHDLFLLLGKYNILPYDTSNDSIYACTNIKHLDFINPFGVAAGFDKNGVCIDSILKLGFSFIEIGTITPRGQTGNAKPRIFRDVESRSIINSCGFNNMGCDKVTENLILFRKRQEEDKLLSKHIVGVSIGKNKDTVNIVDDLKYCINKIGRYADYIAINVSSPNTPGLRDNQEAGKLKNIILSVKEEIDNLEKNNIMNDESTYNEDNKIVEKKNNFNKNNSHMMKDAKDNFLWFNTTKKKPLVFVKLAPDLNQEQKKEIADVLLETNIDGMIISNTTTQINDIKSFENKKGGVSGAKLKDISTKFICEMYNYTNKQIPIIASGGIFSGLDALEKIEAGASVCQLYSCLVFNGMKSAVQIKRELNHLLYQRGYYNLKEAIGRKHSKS

Composite z-score, inactive:
O=C(NCc1ccccc1)[C@@]1(Cc2ccccc2)COC(c2ccc(OCCCO)cc2)=N1 1.1, C=C(CCCC)/C(=C/C[C@@H](OC(=O)c1ccncc1)c1ccc(CO)o1)c1cnc2ccccc2c1 -7.54, O=C1C2C=CC(C(O)C#Cc3ccccc3)N(Nc3ccccc3)C2C(=O)N1c1ccccc1 (stereo not given) -0.766, CCCC=C(CCC)[C@@H](NC(=O)c1ccc(C(F)(F)F)cc1)c1ccccc1 -3.63, COc1ccc(NN2C(C(O)c3cc(OC)c(OC)c(OC)c3)C=CC3C(=O)N(C4CCCCC4)C(=O)C32)cc1 (stereo not given) -0.41, C#CCCCON=C1C[C@@H](O)[C@@H](O)[C@@H]2[C@@H]3C(=O)N(Cc4ccc5c(c4)OCO5)C(=O)[C@@H]3CC[C@@H]12 0.175, COC(=O)C1=CC(c2ccc(CO)cc2)=CC(c2cccs2)N(Cc2cccc(OC(F)(F)F)c2)C=C1C(=O)OC (stereo not given) -5.67, O=C1O[C@H](c2ccccc2)[C@H](c2ccccc2)N2[C@H]1[C@@H](C(=O)NC[C@H](O)c1ccccc1)[C@]1(C(=O)Nc3ccc(C#CC4=CCCCC4)cc31)[C@H]2c1ccc(OCCO)cc1 -0.186, CC[C@H]1C2=C3C(CC[C@H]4C(OC)OC[C@](C)([C@@H]34)N(C(=O)OC(C)(C)C)C2)C(CO)C1CO (stereo not given in full) -0.929

tested on: not listed separately; test: inhibition of PAO1 biofilm formation – strain PAO1, LB-PBS medium, absorbance 600 nm, primary screen (AID 1176); conditions: P. aeruginosa PAO1 growth/biofilm, A600, 12 h; higher = more signal

z-score, inactive:
COC(=O)Cn1c(C(=O)N2CCCC2)cc2c1C[C@H]1CN(C(=O)c3ccccc3)[C@@](Cc3ccccc3)(C(=O)OC)[C@@H]21 0.619, O=C1C[C@@](C(=O)NCCN2CCOCC2)(c2ccc([N+](=O)[O-])cc2)[C@@H](c2ccc(CO)cc2)N1C1CCCCC1 0.292, CC(=O)NCCCC[C@@H]1NC(=O)[C@H]2C[C@@H](C(=O)NCCCCCCN(C)C)[C@@H](c3cccc(OCCO)c3)N2C1=O 0.42, CC(C)(C)OC(=O)CC[C@]1(C(=O)N2CCCCC2)N=C(c2ccc(OCCCO)cc2)O[C@H]1c1ccccc1 0.0937, CC(=O)NCCCC[C@@H]1NC(=O)[C@H]2C[C@@H](C(=O)NCCCCCCN(C)C)[C@@H](c3ccc(O)cc3)N2C1=O -0.0059, O=C1C2C=CC(C(O)Cc3ccccc3)N(Nc3ccc([N+](=O)[O-])cc3)C2C(=O)N1c1ccccc1 (stereo not given) 0.946, C=C(COC)C(=O)CC[C@H](OC(=O)c1ccccc1-c1ccccc1C(=O)O)c1cccc(OCCO)c1 1.99, C=CC[C@@]1(C(=O)NCC(O)CO)N=C(c2ccc(OCCCO)cc2)O[C@@H]1c1ccccc1CN=[N+]=[N-] (stereo not given in full) 0.385, O=C(CS)NCCCCCCNC(=O)[C@@H]1C[C@@H]2C(=O)N[C@@H](Cc3ccccc3)C(=O)N2[C@@H]1c1ccc(O)cc1 -0.239, C=CC[C@]1(C(=O)N2CCCCC2)N=C(c2ccc(OCCCO)cc2)O[C@H]1c1ccccc1N=[N+]=[N-] 0.274, COC(=O)[C@@]1(Cc2ccc(OC)cc2)[C@H]2c3cc(C(=O)N(C)C)n(Cc4ccc(C)c(F)c4F)c3C[C@H]2CN1C(=O)c1ccccc1 0.0944, [N-]=[N+]=NCc1ccccc1C[C@]1(C(=O)N2CCCCC2)N=C(c2ccc(OCCCO)cc2)O[C@H]1c1ccccc1CN=[N+]=[N-] 1.76, CC(C)[Si](OCC[C@H]1O[C@]2(C(=O)N(Cc3ccccc3)c3ccccc32)[C@@H](C)[C@@H]1[Si](C)(C)O)(C(C)C)C(C)C -0.66, C=CCC(OC(C)=O)[C@@H]1[C@@H](N(Cc2ccc(-c3cccc(C(F)(F)F)c3)o2)C(=O)Cc2ccc(F)cc2)c2cc(OCCCO)ccc2N1C(=O)c1ccc(-c2ccccc2)cc1 (stereo not given in full) 1.11, C=C[C@H](OC)[C@@H](OC(=O)Nc1ccc(SC)cc1)c1ccc(O)c(F)c1 1.88, O=C1O[C@H](c2ccccc2)[C@H](c2ccccc2)N2[C@H]1[C@@H](C(=O)NC[C@H](O)c1ccccc1)[C@]1(C(=O)Nc3ccc(C#CC4(O)CCCCCC4)cc31)[C@H]2c1ccc(OCCO)cc1 1.9, CC(C)C[C@@H]1NC(=O)[C@H](CC(C)C)NC(=O)[C@@]23C(=O)N[C@@H](Cc4ccccc4)C2[C@H](C)[C@@]2(C)O[C@H]2C3/C=C/CC/C=C/CNC1=O (stereo not given in full) 0.179, O=C1NC(=O)C2C1C=CC(C(O)C=Cc1ccc([N+](=O)[O-])cc1)N2Nc1ccccn1 (stereo not given) 1.23, NC(=O)NCC#Cc1ccc2c(c1)[C@]1(C(=O)N2)[C@H](C(N)=O)[C@H]2C(=O)O[C@H](c3ccccc3)[C@H](c3ccccc3)N2[C@@H]1c1ccccc1OCCO 0.75, CCOC(=O)C[C@H]1[C@H](OC(=O)c2cc3ccccc3oc2=O)[C@@H](NC(=O)C2CCCCC2)c2cc(OCCCO)ccc2N1C(=O)c1ccc2ccccc2n1 -0.0339, COc1cc2c(cc1OC)CN(C(=O)[C@H]1[C@@H]3C(=O)O[C@@H](c4ccccc4)[C@@H](c4ccccc4)N3[C@@H](c3ccc(O)cc3)[C@]13C(=O)Nc1ccc(C#CC4(O)CCCCCC4)cc13)CC2 0.89, O=C1OCCC/C=C\[C@H]2OC34C=CCN(CCN5CCOCC5)C(=O)[C@H]3N(CCCCCO)C(=O)[C@@H]4C12 (stereo not given in full) -0.0432, C[N+](C)(C)CCCCNC(=O)[C@H]1C[C@H]2C(=O)NCC(=O)N2[C@H]1c1cccc(OCCO)c1 1, O=C1C[C@@](C(=O)NC2CC2)(c2ccc([N+](=O)[O-])cc2)[C@@H](c2ccc(CO)cc2I)N1CC12CC3CC(CC(C3)C1)C2 1.2, C=C(CCCC)/C(=C/C[C@@H](OC(=O)c1ccncc1)c1cccc(OCCO)c1)c1cc(C(=O)OC)ccc1OC 1.05, Cc1ccc(S[C@]2(C(=O)NCCCN(C)C)CC(=O)N(Cc3ccccc3)[C@@H]2c2ccc(CO)cc2I)cc1 -0.369, O=C1O[C@H](c2ccccc2)[C@H](c2ccccc2)N2[C@H]1[C@@H](C(=O)Nc1nc3ccccc3s1)[C@]1(C(=O)Nc3ccc(C#CC4(O)CCCCCC4)cc31)[C@H]2c1ccc(O)cc1 1.44, O=C(NCc1ccccc1)[C@@]1(Cc2ccccc2)COC(c2ccc(OCCCO)cc2)=N1 0.162, C=C(CCCC)/C(=C/C[C@@H](OC(=O)c1ccncc1)c1ccc(CO)o1)c1cnc2ccccc2c1 0.154, O=C1C2C=CC(C(O)C#Cc3ccccc3)N(Nc3ccccc3)C2C(=O)N1c1ccccc1 (stereo not given) 0.875, CCCC=C(CCC)[C@@H](NC(=O)c1ccc(C(F)(F)F)cc1)c1ccccc1 4.02, COc1ccc(NN2C(C(O)c3cc(OC)c(OC)c(OC)c3)C=CC3C(=O)N(C4CCCCC4)C(=O)C32)cc1 (stereo not given) 0.89, C#CCCCON=C1C[C@@H](O)[C@@H](O)[C@@H]2[C@@H]3C(=O)N(Cc4ccc5c(c4)OCO5)C(=O)[C@@H]3CC[C@@H]12 -0.993, COC(=O)C1=CC(c2ccc(CO)cc2)=CC(c2cccs2)N(Cc2cccc(OC(F)(F)F)c2)C=C1C(=O)OC (stereo not given) 0.683, O=C1O[C@H](c2ccccc2)[C@H](c2ccccc2)N2[C@H]1[C@@H](C(=O)NC[C@H](O)c1ccccc1)[C@]1(C(=O)Nc3ccc(C#CC4=CCCCC4)cc31)[C@H]2c1ccc(OCCO)cc1 2.05, CC[C@H]1C2=C3C(CC[C@H]4C(OC)OC[C@](C)([C@@H]34)N(C(=O)OC(C)(C)C)C2)C(CO)C1CO (stereo not given in full) 0.452
